TRPML1 agonist – qHTS for Agonists of the Human Mucolipin Transient Receptor Potential 1 (TRPML1); Mucolipin-1 (Homo sapiens), Q9GZU1; TRPML1-expressing cells, Ca2+ dye fluorescence, FDSS; activation, % (test concentration not listed); 410,000 tested, 0.12% active; AID 624414, 2012; in the data active = activation above about 50%; inconclusive = mostly about 30% to 49%; note: 0% is about no effect
Target sequence (Q9GZU1 whole entry, looked up): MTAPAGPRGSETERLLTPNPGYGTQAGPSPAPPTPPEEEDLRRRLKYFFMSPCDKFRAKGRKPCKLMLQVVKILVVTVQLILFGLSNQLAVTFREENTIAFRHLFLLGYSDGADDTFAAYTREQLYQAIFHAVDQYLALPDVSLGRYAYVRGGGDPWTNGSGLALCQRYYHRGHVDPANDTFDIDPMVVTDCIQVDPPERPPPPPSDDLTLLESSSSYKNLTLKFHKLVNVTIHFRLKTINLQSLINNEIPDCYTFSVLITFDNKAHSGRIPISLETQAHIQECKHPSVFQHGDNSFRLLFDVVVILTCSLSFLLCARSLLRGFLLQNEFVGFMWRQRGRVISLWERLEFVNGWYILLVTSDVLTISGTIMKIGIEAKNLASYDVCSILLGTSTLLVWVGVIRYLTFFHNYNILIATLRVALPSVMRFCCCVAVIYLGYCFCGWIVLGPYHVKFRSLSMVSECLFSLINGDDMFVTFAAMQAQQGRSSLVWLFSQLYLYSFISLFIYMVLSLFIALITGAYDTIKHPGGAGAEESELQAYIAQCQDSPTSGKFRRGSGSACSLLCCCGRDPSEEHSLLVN
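TRPML1-DL cells, Tet-induced overnight (~16 h, 37 degrees C), loaded 45-90 min at room temperature with Ca8 no-wash calcium dye plus quencher. FDSS fluorescence: 10 s baseline, compound pin-transfer, 110 s agonist read, then EC80 54-4 (4uM final) and 110 s antagonist read.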
TRHR agonist-1 – qHTS for Small Molecule Agonists and Allosteric Enhancers of Human TRH Receptor: Primary Screen for Agonists. Thyrotropin-releasing hormone receptor (Homo sapiens), P34981. TRHR cells, calcium flux fluo-8, FDSS agonist mode. activation, % at 2 µM. 360,000 tested, 0.18% active; in the data active = activation above about 30%; note: 0% is about no effect
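TRHR-expressing cells, plated overnight in medium with 10% serum, were loaded with fluo-8 calcium dye at room temperature. After a 10 s baseline, library compound was pin-added and calcium release was recorded kinetically (ex 480/em 530) as agonist response.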
TRPV1 ag – HTS Assay for Compounds that Act as Agonists of the Vanilloid Receptor 1; activation, % at 8.33 µM; 320,000 tested, 0.19% active; AID 540275, 2011; TRPV1-expressing cells, Fluo-8 calcium influx, agonist mode; Transient receptor potential cation channel subfamily V member 1 (Homo sapiens), Q8NER1; in the data active = activation above about 80%; inconclusive = between about 30% and that limit; note: 0% is about no effect
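TRPV1-expressing cells were cultured overnight at 35.5C and loaded with Fluo-8 calcium dye for 40 to 90 min at room temperature. After a 10 s baseline, compound was added and calcium influx was read kinetically for 3 min (ex 480/em 520 nm).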
TRPML1 inh – qHTS for Inhibitors of the Human Mucolipin Transient Receptor Potential 1 (TRPML1); 390,000 tested, 0.02% active; Mucolipin-1 (Homo sapiens), Q9GZU1; activity change, negative = inhibition, % (concentration not given with the values); TRPML1-inducible cells, Ca2+ dye fluorescence, FDSS; hits give low values; inhibition of EC80 agonist-evoked calcium signal; in the data active = activity change below about -50%; inconclusive = between about -30% and that limit;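 note: stimulus is agonist 54-4 at its EC80 concentration; % is set by controls: 0 for no effect and ±100 for the full control effect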
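Calcium fluorescence in TRPML1-DL cells induced overnight with Tet: a 110 s read after compound pin addition, then a 110 s antagonist read after challenge with 54-4 at 4 uM final (EC80).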
TRPV1 PAM – HTS Assay for Compounds that Act as Potentiators of the Vanilloid Receptor 1; Transient receptor potential cation channel subfamily V member 1 (Homo sapiens), Q8NER1; TRPV1-expressing cells, Fluo-8 calcium influx, capsaicin EC20 potentiation; potentiation, % at 8.33 µM; 320,000 tested, 0.02% active; in the data active = potentiation above about 80%; inconclusive = between about 30% and that limit; note: 0% is about no effect
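Cells expressing TRPV1 were dye-loaded with Fluo-8 and read kinetically: 10 s baseline, 3 min after compound (agonist portion), then 2 min after EC20 capsaicin (allosteric enhancer portion). Calcium-bound dye fluorescence at 480/520 nm.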
TRHR enhancer-1 – qHTS for Small Molecule Agonists and Allosteric Enhancers of Human TRH Receptor: Primary Screen for Enhancers; AID 493056, 2011; TRHR cells, fluo-8 calcium fluorescence, EC20 TRH enhancement; Thyrotropin-releasing hormone receptor (Homo sapiens), P34981; 360,000 tested, 0.66% active; enhancement, % at 2 µM; in the data active = enhancement above about 30%; note: 0% is about no effect
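Enhancer read-out: after compound pinning and an initial kinetic agonist-mode read, an EC20 of TRH (10 nM final) was injected and fluo-8 calcium signal (Ex 480/Em 530) followed at 1 s/cycle for 100 cycles in TRHR-expressing cells.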
TRHR enhancer-2 – qHTS for Small Molecule Agonists and Allosteric Enhancers of Human TRH Receptor: Confirmation Screen for Enhancers | shares compounds with TRHR enhancer-1 | TRH receptor cell assay, enhancer confirmation qHTS | activity change, negative = inhibition, % at 46.1 µM | 970 tested, under 10 active | AID 493076, 2011;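 note: compound effect scored on response to added TRH at EC20 of 10 nM; 0% is about no effect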
TRHR agonist-2 – qHTS for Small Molecule Agonists and Allosteric Enhancers of Human TRH Receptor: Confirmation Screen for Agonists | shares compounds with TRHR enhancer-1 | TRHR-expressing cells, agonist activation read-out | Potency, µM (titrated, usually from 46.1 µM), without a hit: top-dose activation, actives largely listed as activators | 970 tested, 8% active; note: potency is the fitted concentration of half-maximal effect; 0% is about no effect; nearly all actives have a fitted effect of over 75% in size
An asterisk follows results filed as active; ? = inconclusive; · = no result given; ! = not confirmed by another sample. In the library only some 0.96% were active in any assay of this set; here they are far more common. Unless noted, calls come from the whole dose curve; as a rule, active = well fitted curve in the direction sought with a large enough effect; inconclusive = small, poorly fitted or top-dose-only effect, or another doubt; inactive = no such curve, though single readings can be large; an effect the other way counts as inactive or inconclusive.

SMILES	TRPML1 agonist	TRHR agonist-1	TRPV1 ag	TRPML1 inh	TRPV1 PAM	TRHR enhancer-1	TRHR enhancer-2	TRHR agonist-2
Cc1ccc(S(=O)(=O)N2CCN(CC(=O)Nc3ccc4c(c3)CCC4)CC2)cc1C	2	0	1	-11	3	44*	-2	4%
CCc1ccc2nc3n[nH]c(N)c3cc2c1	-1	-1	-2	-6	0	6	·	·
C/C=C/c1cc(CN2CCN(c3ccccc3)CC2)c(O)c(OC)c1	2	2	1	32	12	42*	-3	-1%
COc1ccc(/C=C/C(=O)c2cc(C(=O)/C=C/c3ccc(OC)cc3)c(O)cc2O)cc1	-1	·	·	·	·	·	·	·
Cc1c(/C=N/O)c2ccccn2c1C=O	2	0	-2	17	-2	60*	0	1%
CC(=O)Oc1ccc2c(C)cc(=O)oc2c1	8	0	0	19	-8	0	·	·
Cc1ccc(S(=O)(=O)Nc2ncnc3sc(C)c(C)c23)cc1	1	0	-3	2	10	-1	·	·
CC1CCC2C(=O)N(c3cccc(C(=O)Nc4ccc(F)cc4)c3)C(=O)C2C1 (stereo not given)	0	0	?	-3	-3	57*	-1	2%
Clc1cccc(Cl)c1CSc1nnc(-c2ccncc2)s1	7	25	17	3	1	3	0	?
COc1ccc(-c2cc3ccc(OCC(N)=O)cc3oc2=O)cc1OC	1	1	4	-11	4	3	·	·
CC1CCCCN1C(=O)COC(=O)c1ccc(S(C)(=O)=O)c([N+](=O)[O-])c1 (stereo not given)	-1	·	·	·	·	·	·	·
O=C(COc1ncnc2ccccc12)Nc1ccc(S(=O)(=O)N2CCOCC2)cc1	1	0	-1	3	-6	43*	?	0%
O=C1CC(c2cccs2)Sc2nc3ccccc3n21 (stereo not given)	-1	-1	0	5	8	-12	·	·
COc1cccc(NC(=O)c2cc3cccc(OC)c3o/c2=N\O)c1	·	-1	?	·	-21	0	·	·
CN1CCCc2cc3c(C(F)(F)F)cc(=O)oc3nc21	24	49*	18	-10	-18	2	3	18µM*
CC(C)(C)n1ncc2c(=O)n(Cc3ccccc3-c3ccccc3)cnc21	2	·	·	7	·	·	·	·
COC(=O)COc1ccc(S(=O)(=O)Nc2cc([N+](=O)[O-])ccc2C)cc1	0	0	-1	3	-6	45*	4	-1%
Cn1c2cc(C#N)sc2c2cnn(Cc3ccccc3F)c(=O)c21	·	0	·	·	·	5	·	·
CN1CCC(=NNC(=O)CSc2ccc(Cl)cc2)CC1	0	0	2	30	5	44*	-5	0%
CCc1ccc2occ(CC(=O)Nc3ccc(C)c(C)c3)c2c1	5	-1	·	6	·	63*	-5	6%
CC(C)c1ccc(NC(=O)CSc2nnc(-c3ccccc3)n2C)cc1	1	·	·	·	·	·	·	·
Oc1cc2cc(-c3csc(-c4ccc(F)cc4)n3)ccc2[nH]1	-1	·	·	·	·	·	·	·
CCN(C(=O)Cn1nc(C(=O)O)c2ccccc2c1=O)C1CCCCC1	2	0	-1	24	5	44*	-8	2%
O=C(N1CCOCC1)N1CCN(c2ccccc2)CC1	-1	0	?	-8	-16	-1	·	·
CC(C)(C)OC(=O)N1CCC(c2c(C(=O)N3CCN(C4CCCCC4)CC3)cnn2-c2ccccc2)CC1	0	-1	2	7	11	-3	·	·
SMILES	TRPML1 agonist	TRHR agonist-1	TRPV1 ag	TRPML1 inh	TRPV1 PAM	TRHR enhancer-1	TRHR enhancer-2	TRHR agonist-2
COc1ccc(N2C(=O)C(CN3CCN(C)CC3)C2c2ccccc2)cc1 (stereo not given)	1	1	5	27	-5	67*	6	4%
C#Cc1nc(Nc2cccc(Cl)c2)nc(NC2CCCC2)n1	·	-1	·	·	·	-1	·	·
Cc1cc(NC(=O)C2C3C(=O)N(c4cccnc4)C(C(=O)NC(C)(C)C)C34C=CC2(C)O4)no1 (stereo not given)	0	0	0	15	9	42*	2	5%
COC(=O)C1=C(C(=O)c2ccccc2)C(c2ccccc2)n2nnnc2N1 (stereo not given)	0	1	2	14	4	62*	1	-1%
CC(C)c1c(C(=O)N/N=C/C=C/c2ccccc2)nnn1-c1nonc1N	4	0	?	2	-27	76*	9	1%
CC(C(=O)c1ccccc1)[n+]1cccc(C(N)=O)c1 (stereo not given)	1	0	·	1	·	41*	1	-1%
CC(C(=O)c1ccccc1)[n+]1ccc(Cl)c2ccc(Cl)cc21 (stereo not given)	0	·	·	·	·	·	·	·
COc1ccc(NC2CCCN(C(=O)CSc3ccncc3)C2)cc1 (stereo not given)	0	0	18	?	-15	83*	-1	-1%
CC(C)CC(=O)c1c[nH]c(C(=O)NCc2cccs2)c1	-1	-1	0	53	10	44*	5	0%
CCOc1ccc(/C=C/C(=O)c2c(O)c3ccccc3oc2=O)cc1	1	0	-2	-9	7	0	·	·
COc1ccc(F)c(Cn2cnc3c(cnn3C(C)(C)C)c2=O)c1Cl	2	·	·	-28	·	·	·	·
COc1nnc(-c2ccc(N3CCCCC3)c(NC(=O)c3ccccc3)c2)c2ccccc12	-1	-1	·	-8	·	3	·	·
OCCC1CN(Cc2ccc3nsnc3c2)CCN1CCc1ccccc1 (stereo not given)	0	0	-1	-7	5	45*	-5	1%
CC1CCN(C(=S)NC(=O)c2cccc([N+](=O)[O-])c2)CC1	-1	0	2	4	27	1	·	·

Screening data deposited in PubChem BioAssay by National Center for Advancing Translational Sciences (NCATS).
